For 108 sequences, z-score results are on record in PubChem BioAssay AID1508600 (Functional Genomics Laboratory (NCATS/FGL), 2020).

Among all 53,000 sequences or so, about 3,700 (7%) were called active.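 Rule for the calls: active = gene knockdowns whose robust z-score for IL-1 alpha signal is at least 2 or at most -2, so actives lie on both sides; inactive = the rest.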 This excerpt belongs to a sample that is enriched for actives.

A short description of the assay: Components of the Cytosolic LPS Sensing Pathway: Gene Identification via Genome-wide siRNA Screen.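 Note: robust z of the log signal after scaling to non-targeting control siRNA wells of the plate.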 The note with it: RAW264.7 macrophages, IL-1a HTRF, actives lie on both sides, screened at 100 nM (by protocol), cells primed 5 h with Pam3CSK4 first. The method, boiled down: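 RAW264.7; siRNA 100 nM final, RNAiMAX, 48h 37 degrees C; Pam3CSK4 5 h; LipidA + TransIT-TKO 24 h; IL-1a HTRF; CellTiter-Glo viability; robust z vs negative-control median.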
Regarding GGCUUCCCGGAGUAACAAUTT against Dlgap1, the z-score is -0.742 (inactive).
In the case of GGCUGGAGAAGUAAUGAUATT against Sp100, the z-score was 0.62 (inactive).
GGUUCUCGGUAAAUCCUGCTT against Slc35b1: the z-score was -1.07 (inactive).
As for GGUACCAACGUGUAUGGCATT against Gpaa1, the z-score is 0.182 (inactive).
Next, CCGUGUUAGAGUUUUCGACTT against Top3b: 1.2 (inactive); GGAACUUCAUAAACACUUGTT against Oas3: -0.545 (inactive); UCCUCCUGUCUUACGUACGTT against Prlhr: 2.05 (active).
Next, GGGAAUUUCGGCUGUUUUATT against Cts8: 1.85 (inactive); GCAUGACAGGAAACUCUCUTT against Olfr1308: -0.825 (inactive).
Next, GGACAGCUUCAUCAAGCCUTT against Cep89: -0.628 (inactive).
On to GGAUCUUAAGAAGUUCCAATT against Chchd6, for which the z-score is -0.104 (inactive).
For the sequence GUUAGAUGCCCUCAAGUUCTT against Trappc6a, the z-score was -0.857 (inactive).
Next, CCACCAUUCGGCUCUUUUGTT against Nupl2: -0.822 (inactive).
Next, GGAAGCCUAGUUUUUUUAATT against Csnk2a1: 2.89 (active); CCUAUGGUAGAAAAAUACUTT against Fundc1: -0.252 (inactive).
In the case of GGAGAAAAGAGGCUUCCAGTT against Lad1, the z-score was 0.754 (inactive).
Take GGUGUUCAGAUGGUUCCCATT against Exosc1: the z-score is -1.19 (inactive).
Next, GGAUUCUGUGCUUUCCUGGTT against Pomt2: -0.77 (inactive); GGUGGACAAGAUGAUGGAATT against Gps2: 1.92 (inactive); GCCGUACCGGAUUUUUUUCTT against Smyd3: 4 (active).
Next, GCAUUUAGUGAGUUCAGUGTT against Kirrel3os: 0.855 (inactive).
In the case of GGGCCUUCAAAAAACUGCCTT against Eva1b, the z-score was 1.75 (inactive).
For GGCUUUGUCGUUAAUUUUUTT against Auh, the z-score is 0.322 (inactive).
Consider GGCCUUUGCACGUGGAUUGTT against Zfp420, for which the z-score is -0.221 (inactive).
Next, GGGAGUGGCUCCUCAGAAATT against AW549877: -1.98 (inactive); GGUUUUGAGUGAGAAAUGGTT against Plekhb2: -0.414 (inactive); GGCUGUUCGGGUGACUAUUTT against Il17re: -2.83 (active).
Regarding GGUCUUCUACAACUCGGAATT against Sgpp1, the z-score is -0.146 (inactive).
Consider GGUCAUCAGAAGAAUCAAGTT against Arr3, for which the z-score was 2.13 (active).
As for GGAACUGCUUACGAAAUACTT against Lama4, the z-score is -2.33 (active).
Next, GGCAACAUGGUGAUCAUCGTT against Olfr323: -0.461 (inactive); GGAUGAGGGAACGUACAUUTT against Il18r1: 5.74 (active).
Next, “GCUAAACCCAAAAACACAATT against Sim2”: 1.04 (inactive); GGAACAGCUAAAGUUGGGATT against Kcnj9: 0.5 (inactive); GGUGAAAAGAUGCAGGUGATT against Atp1a3: -1.1 (inactive).
Next, GCAGAUUAGCUUCGUCAACTT against Top2a: -0.588 (inactive).
In the case of GCAAGAAGUUCCUAUCAUCTT against Polr2b, the z-score was -1.67 (inactive).
Next, “GGAAAUAUCCUAAACAGAATT against Gdpd2”: -0.864 (inactive); CCCACAGUGCAAAAAUGACTT against Olfr663: -2.26 (active).
Next, GGGUGUCUUUCCUGUGUGATT against Pkmyt1: -0.804 (inactive); GCACUCAAGACCUGUAUGATT against Cldn18: 0.627 (inactive).
For GGAAAAAUCAAAAGUGUUGTT against Tamm41, the z-score was -1.55 (inactive).
For the sequence CCAAGCUUAUUGACAAUGATT against Spta1, the z-score is 0.213 (inactive).
Next, GGUGAUUCACAUAACAGGCTT against Npas3: 2.05 (active).
GCUGGAUGUGAAAAGAGCGTT against Aktip: the z-score is -0.00618 (inactive).
Next, CGUGGAUAUCAGAAAGCAATT against Cfhr2: -0.487 (inactive); GGAUGAGUUCCUUUUACUATT against Cntnap4: 0.285 (inactive); GCACUUUAAGAUCAACCGGTT against Bcar3: 0.521 (inactive).
Turning to GCAUUAAAGGAGUCCGAAUTT against Cpn1, the z-score is -0.328 (inactive).
Next, GGAUUUAUCCUGGUGACUUTT against Cox20: 2.49 (active).
For GGAGCUUACAUGGUCCCUATT against Prss37, the z-score was -0.238 (inactive).
Next, GCUAUUGGGUAAUUUGCUUTT against Slco4a1: 0.436 (inactive).
Next, GGAAAUCCAUUGUUUAAAGTT against Wt1: 2.01 (active); GCUAUGUAACACACCGCUGTT against Ticam1: -1.24 (inactive); GGCCAUGCUGAAAGUAUUUTT against Olfr561: -1.46 (inactive).
Next, CGAGAAGAACUGUGUAAAGTT against Vldlr: -0.184 (inactive).
GCACCUGGAGUACAUAAAATT against Sh2d1a: the z-score was -0.854 (inactive).
GCAGUUCAUGUCCUGAAUATT against Olfr308: the z-score is -1.49 (inactive).
Turning to CCAUUCUUAGUUCACUAUATT against Rgcc, the z-score is -2.55 (active).
Next, GGACAAUGGUUCCUUGGAUTT against Cdc25c: 0.981 (inactive); GGAGCAUGAGGAUUACUGUTT against Trafd1: 0.731 (inactive); GCUAGAUCCAUCCAUAUAGTT against Misp: -1.26 (inactive).
On to GGCCGUACUAGAUUUUCUUTT against Olfr695, for which the z-score was 1.35 (inactive).
Next, GGUAAAAACUUUCCUUUAGTT against Prph2: 1.48 (inactive).
GAGAAUGAGUUCUGCCCAGTT against Lhb: the z-score is 2.24 (active).
Next, GCUGGCUAGAAUCUUACCCTT against Aph1c: 0.554 (inactive); GGUGAACCUCAACAGACUCTT against Gtf3c4: -1.7 (inactive); GCUGUGGUAAACUGAAACUTT against Glis2: -1.89 (inactive).
Regarding GGUUGUUCACUAGGUCACUTT against Creg2, the z-score is 0.591 (inactive).
GCAUGCGCCCUAAAGGAAATT against Zmynd15: the z-score is 0.687 (inactive).
Consider GGUUUGGCAGAAGUGCAUGTT against Npff, for which the z-score is -0.801 (inactive).
GGAUCGAAUCAGGAAUGAATT against Nphs1: the z-score was 1.39 (inactive).
Next, GGACAAGAGGUACACAAACTT against Eif3d: 2.83 (active).
As to CCGGGUCAGGACAAUUCAUTT against Hsd17b1, the z-score was 1.87 (inactive).
GGAAGAUGAACUUCGUACCTT against Slc4a2: the z-score was -0.438 (inactive).
As for CCAUACAAGUAUCCGAACUTT against 1700102P08Rik, the z-score is 1.03 (inactive).
Consider GGGUUUGUUAAGUCCUGUGTT against Gsdmc, for which the z-score is -2.09 (active).
Next, CCUAUAACAUCCACCUUCATT against Yipf3: -0.508 (inactive).
For the sequence CCUACCCAAACCUACUAAATT against Gpt2, the z-score was -0.168 (inactive).
As for GGAGGAUCUUUCAAAGAGATT against Egfl8, the z-score was 0.763 (inactive).
Next, GGUCAACUAGCAGAAACCATT against Adgrv1: -1.84 (inactive); GGUCUGUGGAUUUAAACUUTT against Sestd1: 0.931 (inactive).
Next, GGAGCAAUUCUACCGCUACTT against Fbxw5: -2.14 (active); GCAAGAAGUAUUUUCAGUATT against Galnt4: 1.34 (inactive); GCAAGAUUGGAAUGCUCCATT against 3830403N18Rik: 0.309 (inactive).
Take GGAUAUUCAGCACUGGGAATT against Rrm2: the z-score was -0.525 (inactive).
In the case of GCCAGAGAUUCCUCAACGATT against Rpp21, the z-score is -2.48 (active).
For the sequence GGUCCGAGAGACAUUGGCATT against Lmx1b, the z-score is -0.118 (inactive).
Next, CGGAGCCAAAUACGAAGGGTT against Jph3: -0.548 (inactive); GGCGUAAACAUGGUGUGCATT against Taok3: -0.807 (inactive); GGACUUUACAAUAAAACAGTT against Dkk4: -2.2 (active).
Next, CGUGACUAUUCUGAUAAGUTT against Arl15: 0.134 (inactive); GGUGGUGUGUGAUGAGAAUTT against Pabpc6: 0.649 (inactive); GCGUGAGCUAAUGUUCACATT against Agpat2: -0.255 (inactive).
Next, GGAGACUCCAUACCAGUGUTT against Zfp329: 1.78 (inactive); GGAUCCUCUUCUAUCUUUATT against Pycr1: -1.27 (inactive).
For GGAAAUCUACAUCAUGGCUTT against Ift140, the z-score is -2 (active).
Next, GGCUGUCCAACAAGCAGAGTT against Plekhm3: 0.163 (inactive).
As for GGCGGAAGCCAUCUAACUUTT against Arhgef4, the z-score is -0.519 (inactive).
GCUUCACUCCACCUUUCAGTT against Prkcg: the z-score is 0.767 (inactive).
Next, GGUCCAGAGAAGGCAAGCUTT against Elf3: 5.87 (active).
As to GGCAUACCCAAAAAUAGAATT against Eif1a, the z-score is 0.139 (inactive).
Next, GGGCAGAACUGCAUGAGAATT against Acp1: -0.176 (inactive); GGAUCAUUUGAAAUUGCUGTT against Dmac2l: 2.88 (active).
With GGAGAAGCUCAUCUCUCUGTT against Rfx2, the z-score is -1.35 (inactive).
Next, GCUUGAUCGCUUUCAACUCTT against Coro7: 0.734 (inactive); GGUGGUCUACCAGCAUUUGTT against Pde4dip: 2.16 (active); GGAAAAACAGUGCAGAUGGTT against Smchd1: 0.228 (inactive).
